Results as given in PubChem BioAssay (NCI).
This is part of a sample that, as a whole, favours compounds with a hit. Of some 79,000 tested, about 15% had one in any assay. Unmarked numbers belong to inactive results. Calls of active or inactive are those of the source. Cut-off read from the data, not from the text of the source: active = growth inhibition above about 70%; inactive = the rest.

Experiments:
[1] = NCI Yeast Anticancer Drug Screen. Data for the rad50 strain (AID 155);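 note: 0% = growth of vehicle-only cultures of the same strain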; conditions: S. cerevisiae rad50 strain growth inhibition; at 50.0 µM; hits give high values
How it was run: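 Readout: growth inhibition relative to vehicle-treated cultures. Compound exposure was carried out in a genetically defined yeast strain deficient in DNA damage repair.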

[2] = NCI Yeast Anticancer Drug Screen. Data for the mec2-1 strain (AID 157); conditions: S. cerevisiae mec2-1 strain, at 50.0 µM, hits give high values
How it was run: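 Growth inhibition is read against vehicle-treated controls after compound exposure of the mec2-1 yeast strain, which is defective in DNA damage repair or cell cycle control.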

[3] = NCI Yeast Anticancer Drug Screen. Data for the sgs1 mgt1 strain (AID 161);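 note: 0% = growth of cultures given vehicle only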; conditions: S. cerevisiae sgs1 mgt1 strain, at 50.0 µM, hits give high values
How it was run: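 Growth of a repair-deficient yeast mutant was monitored after compound treatment and expressed as inhibition relative to vehicle-treated cultures.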

[4] = NCI Yeast Anticancer Drug Screen. Data for the cln2 rad14 strain (AID 165);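 note: 0% = growth equal to vehicle treated cultures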; conditions: S. cerevisiae cln2 rad14 strain, at 50.0 µM, hits give high values
How it was run: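 Growth inhibition, relative to vehicle-treated controls, is the read-out. The test organism is a yeast strain with defined genetic alterations, cln2 rad14.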

[5] = NCI Yeast Anticancer Drug Screen. Data for the bub3 strain (AID 167); conditions: S. cerevisiae bub3 mutant strain, at 50.0 µM, hits give high values
How it was run: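 Readout: yeast growth inhibition, expressed relative to vehicle-only wells. The test organism is a mutant strain from a panel with lesions in DNA repair or checkpoint genes.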

[6] = NCI Yeast Anticancer Drug Screen. Data for the mlh1 rad18 strain (AID 175); conditions: S. cerevisiae mlh1 rad18 strain growth inhibition; at 50.0 µM; hits give high values
How it was run: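 Cells of a genetically altered yeast strain, deficient in DNA damage repair, were treated with compound. Their growth was then compared with that of vehicle-treated cultures to give inhibition.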

CC1(CO)COC(=O)C(C)(C2(C)NC(C)(CO)COC2=O)N1 (stereo unspecified)
growth inhibition [1]: 3.6%
growth inhibition [2]: -17.6%
growth inhibition [3]: -17.6%
growth inhibition [4]: 13.1%
growth inhibition [5]: -24.2%
growth inhibition [6]: 4.05%

O=C1c2cc3c(cc2CC12Cc1cc4c(cc1C2)CCC4)CCC3
growth inhibition [1]: -14.6%
growth inhibition [2]: 1.4%
growth inhibition [3]: -8%
growth inhibition [4]: 7.45%
growth inhibition [5]: -3%
growth inhibition [6]: -1.35%

COC(=O)C1CC(=O)c2cc(OC)ccc2C1 (stereo unspecified)
growth inhibition [1]: -1.85%
growth inhibition [2]: 2.8%
growth inhibition [3]: -7.7%
growth inhibition [4]: 6.05%
growth inhibition [5]: -7.75%
growth inhibition [6]: -27.1%

COC(=O)c1ccccc1-c1ccccc1[N+](=O)[O-]
growth inhibition [1]: 3.15%
growth inhibition [2]: -1.75%
growth inhibition [3]: 2.5%
growth inhibition [4]: 2.6%
growth inhibition [5]: -7.35%
growth inhibition [6]: -3%

Cc1cnc2[nH]c(-c3cccc4ccccc34)cc(=O)c2c1
growth inhibition [1]: 13.2%
growth inhibition [2]: 7%
growth inhibition [3]: 16.1%
growth inhibition [4]: -6.6%
growth inhibition [5]: 14.9%
growth inhibition [6]: -21.6%

COc1c(Cl)cc(Cl)cc1C(c1cc(Cl)cc(Cl)c1OC)C(Cl)(Cl)Cl
growth inhibition [1]: -3.25%
growth inhibition [2]: -6.1%
growth inhibition [3]: 4.6%
growth inhibition [4]: -5%
growth inhibition [5]: -3.6%
growth inhibition [6]: 7.1%

S=C(/C=C1\SC(=Nc2ccccc2)C(=Nc2ccccc2)N1c1ccccc1)Nc1ccccc1
growth inhibition [1]: 1.25%
growth inhibition [2]: -9%
growth inhibition [3]: -9.6%
growth inhibition [4]: -4.1%
growth inhibition [5]: 10.3%
growth inhibition [6]: 1.35%

O=C(C[n+]1ccncc1)c1ccccc1
growth inhibition [1]: -20.8%
growth inhibition [2]: -18.7%
growth inhibition [3]: -6.35%
growth inhibition [4]: -6.25%
growth inhibition [5]: -10.2%
growth inhibition [6]: 2.65%

O=C(O)/C(=C\c1ccccc1[N+](=O)[O-])c1ccc(Cl)cc1
growth inhibition [1]: -0.2%
growth inhibition [2]: -14.1%
growth inhibition [3]: -2.3%
growth inhibition [4]: -46.8%
growth inhibition [5]: -8.95%
growth inhibition [6]: -1.8%

CCc1ccc(C(=O)O)o1
growth inhibition [1]: -9%
growth inhibition [2]: -12.1%
growth inhibition [3]: -7.35%
growth inhibition [4]: 7.8%
growth inhibition [5]: 12.7%
growth inhibition [6]: 12.3%

Cc1ccc(-c2cnc3c(n2)c(=O)[nH]c(=O)n3C)cc1
growth inhibition [1]: 29.5%
growth inhibition [2]: 19.1%
growth inhibition [3]: 20.5%
growth inhibition [4]: 13.8%
growth inhibition [5]: 17.4%
growth inhibition [6]: 35.6%

CC(=O)NCc1cccc([N+](=O)[O-])c1
growth inhibition [1]: 18.4%
growth inhibition [2]: -12.9%
growth inhibition [3]: 27.3%
growth inhibition [4]: 2.45%
growth inhibition [5]: 17.7%
growth inhibition [6]: 13.2%

COc1cc(CC2c3cc(OC)c(OC)cc3CC[N+]2(C)C)c(Oc2cc(CC3c4cc(OC)c(OC)cc4CC[N+]3(C)C)ccc2OC)cc1OC (stereo unspecified)
growth inhibition [1]: 8.35%
growth inhibition [2]: 10.1%
growth inhibition [3]: -0.85%
growth inhibition [4]: -4.45%
growth inhibition [5]: -6.05%
growth inhibition [6]: 28.6%

CC(=O)N(CN1C(=O)CCC1C(=O)O)c1ccccc1 (stereo unspecified)
growth inhibition [1]: 20.1%
growth inhibition [2]: -0.55%
growth inhibition [3]: -8.5%
growth inhibition [4]: 1.55%
growth inhibition [5]: 0.7%
growth inhibition [6]: -31.3%

CC1(CO)C(O)CCC2(C)C1C(O)CC1CC3CC12CCC3(O)CO (stereo unspecified)
growth inhibition [1]: -12.8%
growth inhibition [2]: -17.9%
growth inhibition [3]: 1.3%
growth inhibition [4]: -0.8%
growth inhibition [5]: -21.1%
growth inhibition [6]: -22.1%

N#Cc1c(-c2ccc(Cl)cc2)cn2c1[nH]c(=O)c1c3c(sc12)CCCC3
growth inhibition [1]: 13.2%
growth inhibition [2]: 10.2%
growth inhibition [3]: 0.15%
growth inhibition [4]: -6.8%
growth inhibition [5]: -4.25%
growth inhibition [6]: 1.35%

COC1=CC(=O)N/C1=C(\OC)c1ccccc1
growth inhibition [1]: -24.5%
growth inhibition [2]: -0.95%
growth inhibition [3]: -7%
growth inhibition [4]: -5.6%
growth inhibition [5]: -15.2%
growth inhibition [6]: -5.2%

Brc1ccccc1C(Nc1nncs1)Nc1nncs1
growth inhibition [1]: 6.6%
growth inhibition [2]: -4.35%
growth inhibition [3]: -10.7%
growth inhibition [4]: -3.1%
growth inhibition [5]: -0.25%
growth inhibition [6]: 8.35%

CS(=O)(=O)CCCCCCCCCCS(C)(=O)=O
growth inhibition [1]: 9.45%
growth inhibition [2]: 2.45%
growth inhibition [3]: -4.35%
growth inhibition [4]: -23.7%
growth inhibition [5]: 5%
growth inhibition [6]: 4.5%

CCC1(C)CCC(C)c2ccccc21 (stereo unspecified)
growth inhibition [1]: -1.75%
growth inhibition [2]: -5.4%
growth inhibition [3]: 3.45%
growth inhibition [4]: 3.45%
growth inhibition [5]: -0.8%
growth inhibition [6]: 0.3%

CCC/C=N/NS(=O)(=O)c1ccc(C)cc1
growth inhibition [1]: 32.1%
growth inhibition [2]: 15.7%
growth inhibition [3]: 30.8%
growth inhibition [4]: 11.8%
growth inhibition [5]: -29.9%
growth inhibition [6]: 12.6%

S=C1NCC(c2ccccc2)CN1
growth inhibition [1]: 0.5%
growth inhibition [2]: 1.65%
growth inhibition [3]: -2.55%
growth inhibition [4]: 19.9%
growth inhibition [5]: -7.95%
growth inhibition [6]: -5.9%

Clc1ccc2nsnc2c1
growth inhibition [1]: 14.2%
growth inhibition [2]: -12.8%
growth inhibition [3]: 24.9%
growth inhibition [4]: 16.8%
growth inhibition [5]: 18.9%
growth inhibition [6]: 35%

CC(CCc1ccccc1)NC1=NCCO1 (stereo unspecified)
growth inhibition [1]: -9.6%
growth inhibition [2]: -12.2%
growth inhibition [3]: -16.4%
growth inhibition [4]: -23.6%
growth inhibition [5]: -1.2%
growth inhibition [6]: 2.7%

CC1(c2ccncc2)NC(=O)NC1=O (stereo unspecified)
growth inhibition [1]: 31.9%
growth inhibition [2]: -12.6%
growth inhibition [3]: 10.3%
growth inhibition [4]: 1.4%
growth inhibition [5]: -5.8%
growth inhibition [6]: 18.6%

CN(C(=O)CCC(=O)O)c1ccccc1C(=O)O
growth inhibition [1]: 0.2%
growth inhibition [2]: -2.35%
growth inhibition [3]: 11%
growth inhibition [4]: -5.75%
growth inhibition [5]: 0.85%
growth inhibition [6]: -15.9%

CC1(C)C=C(S(=O)(=O)c2ccccc2)Oc2ccccc2O1
growth inhibition [1]: 15.3%
growth inhibition [2]: 8%
growth inhibition [3]: 24.2%
growth inhibition [4]: 9.2%
growth inhibition [5]: 47.8%
growth inhibition [6]: 31.9%

CC(C)C1CCC(O)CC1 (stereo unspecified)
growth inhibition [1]: -14.5%
growth inhibition [2]: 1.9%
growth inhibition [3]: -3.55%
growth inhibition [4]: -32.2%
growth inhibition [5]: 10.3%
growth inhibition [6]: 9.05%

c1ccc(C2OCC(OC3CCCCO3)CO2)cc1 (stereo unspecified)
growth inhibition [1]: -0.1%
growth inhibition [2]: -26.5%
growth inhibition [3]: -24.6%
growth inhibition [4]: -5.1%
growth inhibition [5]: -9.45%
growth inhibition [6]: -2.15%

CCN(CC)CCNc1ccc(C)c2sc3ccc(N)cc3c(=O)c12
growth inhibition [1]: 30.3%
growth inhibition [2]: 18.1%
growth inhibition [3]: 8.9%
growth inhibition [4]: 28.3%
growth inhibition [5]: -0.35%
growth inhibition [6]: 19.8%

CN(C)c1cc(-c2ccccc2)oc(=O)c1Cl
growth inhibition [1]: 11.6%
growth inhibition [2]: -19.8%
growth inhibition [3]: -24.2%
growth inhibition [4]: -22.2%
growth inhibition [5]: -16.2%
growth inhibition [6]: -9.15%

N/C(CCOCC/C(N)=N\O)=N/O
growth inhibition [1]: 16.8%
growth inhibition [2]: 25.4%
growth inhibition [3]: -22.4%
growth inhibition [4]: -1.85%
growth inhibition [5]: -2.3%
growth inhibition [6]: 6.5%

Cc1ccc(S(=O)(=O)n2cncc2CO)cc1
growth inhibition [1]: -33.7%
growth inhibition [2]: -26.8%
growth inhibition [3]: -15.1%
growth inhibition [4]: 7.55%
growth inhibition [5]: 4.05%
growth inhibition [6]: -10.7%

C=CC1C(C(=O)Nc2ccccc2)CN1C (stereo unspecified)
growth inhibition [1]: 7.1%
growth inhibition [2]: 14.4%
growth inhibition [3]: -4.15%
growth inhibition [4]: 18.3%
growth inhibition [5]: 10.9%
growth inhibition [6]: -3.4%

c1ccc([Si](c2ccccc2)(c2ccccc2)c2ccc(-c3ccc([Si](c4ccccc4)(c4ccccc4)c4ccccc4)cc3)cc2)cc1
growth inhibition [1]: 1.1%
growth inhibition [2]: -0.75%
growth inhibition [3]: -8.3%
growth inhibition [4]: -4.35%
growth inhibition [5]: -0.05%
growth inhibition [6]: -15.9%

CCOCCOCCOC(=O)CC(C)=O
growth inhibition [1]: 3.45%
growth inhibition [2]: 24.9%
growth inhibition [3]: 5.5%
growth inhibition [4]: -22.3%
growth inhibition [5]: -11.8%
growth inhibition [6]: -11.5%

C1=N/C=C\C=C/c2ccc[n+](CCCCC[n+]3ccccc3-c3ccccn3)c21
growth inhibition [1]: 81.5% (active)
growth inhibition [2]: 63.5%
growth inhibition [3]: 86.8% (active)
growth inhibition [4]: 63.1%
growth inhibition [5]: 36.7%
growth inhibition [6]: 75.2% (active)

CN(C)CCSc1nc2ccccc2s1
growth inhibition [1]: 7.6%
growth inhibition [2]: 6.55%
growth inhibition [3]: 28.7%
growth inhibition [4]: 13.3%
growth inhibition [5]: -16.6%
growth inhibition [6]: 31.1%

Cc1ccc(S(=O)(=O)OC2COC3C2OC2OC(C)(C)OC23)cc1 (stereo unspecified)
growth inhibition [1]: 19.1%
growth inhibition [2]: 11.2%
growth inhibition [3]: 0.2%
growth inhibition [4]: -9.1%
growth inhibition [5]: 7.4%
growth inhibition [6]: 0.35%

COc1ccc(N2C(=O)C(=O)N(C)C2=O)c2ccccc12
growth inhibition [1]: -15.1%
growth inhibition [2]: -26.7%
growth inhibition [3]: -2%
growth inhibition [4]: 6.1%
growth inhibition [5]: 2.85%
growth inhibition [6]: -7.95%

Cc1ccc2nc(NS(=O)(=O)c3cc(C)c(Cl)cc3S)[nH]c2c1
growth inhibition [1]: 9.35%
growth inhibition [2]: 4.35%
growth inhibition [3]: 9.1%
growth inhibition [4]: 8.25%
growth inhibition [5]: 16.4%
growth inhibition [6]: 39.9%
